High-throughput results: PubChem, several laboratories
CYP2C19 inhib: blockers of cytochrome P450 2C19 activity – biochemical, luminescence, ADME assay, primary screen. P33261. CYP2C19 Supersomes, luciferin-H EGE luminescence, 30 min. inhibition, % at 5 µM. 96,000 tested, 21% active;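 active = CYP2C19 inhibition above a set limit at 5 µM in the primary screen, cut at about 50% in these data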;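 note: plate controls were negative control wells for no effect and 2.5 mM tranylcypromine positive control for full effect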
CYP2C19 act: human CYP2C19 activators, primary screen, biochemical, luminescence; Cytochrome P450 2C19 (Homo sapiens), P33261; recombinant CYP2C19, luciferin-H EGE luminescence; hits give high values; 0 = fully inhibited enzyme, 1 = untreated enzyme; activation factor at 5 µM; 96,000 tested, under 10 active; AID 1025, 2008;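 active = activation factor of at least 2 at 5 µM in the primary screen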;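 note: 0 = wells with 2.5 mM tranylcypromine and 1 = vehicle-only wells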
CYP2C9 activ: human CYP2C9 activators, primary screen, biochemical, luminescence; Cytochrome P450 2C9 (Homo sapiens), P11712; recombinant CYP2C9, luciferin-H conversion; hits give high values; factor 1 = untreated enzyme, 0 = blocked; activation factor at 5 µM; 96,000 tested, 1.4% active; AID 1024, 2008;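 active = activation factor of 2 or more for CYP2C9 at a 5 µM dose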;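 note: 0 = sulfaphenazole-blocked wells and 1 = vehicle-only wells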
Target sequence (P11712 whole entry, looked up): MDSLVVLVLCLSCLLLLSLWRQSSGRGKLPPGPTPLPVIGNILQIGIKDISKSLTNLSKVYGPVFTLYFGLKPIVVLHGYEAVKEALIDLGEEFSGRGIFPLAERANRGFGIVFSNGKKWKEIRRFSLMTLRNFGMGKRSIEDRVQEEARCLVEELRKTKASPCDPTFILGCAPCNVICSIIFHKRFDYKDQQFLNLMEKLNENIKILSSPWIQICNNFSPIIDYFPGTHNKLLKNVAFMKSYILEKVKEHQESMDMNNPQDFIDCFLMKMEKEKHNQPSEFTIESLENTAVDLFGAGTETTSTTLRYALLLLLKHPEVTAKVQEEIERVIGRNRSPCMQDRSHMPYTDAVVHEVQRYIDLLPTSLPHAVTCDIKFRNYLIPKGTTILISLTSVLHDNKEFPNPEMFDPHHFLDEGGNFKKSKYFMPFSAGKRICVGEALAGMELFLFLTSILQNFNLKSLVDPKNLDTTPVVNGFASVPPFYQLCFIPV
sEH inhibitor: soluble epoxide hydrolase inhibitors, primary screen, biochemical, human sEH | recombinant human sEH enzymatic activity assay | inhibition, % at 2 µM | 91,000 tested, 0.34% active | AID 707, 2007; in the data active = inhibition above about 80%
sEH act: soluble epoxide hydrolase activators, primary screen, biochemical, human sEH | Bifunctional epoxide hydrolase 2 (Homo sapiens), P34913 | purified human sEH enzymatic activity, activator screen | activation, % at 2 µM | 91,000 tested, 0.04% active | AID 717, 2007; in the data active = activation above about 37%
CYP2C9 inhib: blockers of cytochrome P450 2C9 activity – biochemical, luminescence, ADME assay, primary screen; P11712; CYP2C9 Supersomes, luciferin-H conversion; inhibition, % at 5 µM; 96,000 tested, 20% active;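 active = blocking of liver enzyme CYP2C9 beyond about 50% at 5 µM, limit read from the data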
Starred values were filed as active, the others as inactive; . = no result shown. Most compounds without a hit are left out; they make up all but 27% or so of the library.

SMILES | CYP2C19 inhib | CYP2C19 act | CYP2C9 activ | sEH inhibitor | sEH act | CYP2C9 inhib
COCC(C)NCc1cccc(OC)c1OC (configuration not stated) | 21.6 | 0.8 | 0.9 | 0.9 | -1.4 | 7.3
CCOC(=O)c1c(NC(=O)CSc2nnc(-c3ccccc3C)n2C)sc(C(C)=O)c1C | 84.4* | 0.2 | 0.1 | 19.1 | -18.4 | 95.0*
O=C(NCc1ccccc1)N(Cc1cc2cc3c(cc2[nH]c1=O)OCO3)CC1CCCO1 (configuration not stated) | 7.5 | 0.9 | 1 | . | . | 0.5
CCOC(=O)N1CCN(CC(=O)N2c3ccccc3CC2C)CC1 (configuration not stated) | 3.9 | 1 | 1.1 | 4.3 | -1.0 | -12.0
COc1ccc2ccccc2c1CN1CCN(C(=O)c2ccccc2)CC1 | 42.4 | 0.6 | 0.9 | 0.5 | -2.0 | 14.0
Cc1ccc(C2=NN3C(C(=O)c4ccccc4)Oc4ccccc4C3C2)cc1 (configuration not stated) | 81.7* | 0.2 | 0.3 | -7.7 | 4.6 | 69.6*
O=C(O)C1C2C=CC(C2)C1C(=O)NCc1cccnc1 (configuration not stated) | . | . | . | -10.9 | 10.8 | .
Cc1ccc(C)c(S(=O)(=O)N2C(=S)NC(=O)C2C(C)C)c1 (configuration not stated) | 55.5* | 0.4 | 0 | -5.6 | 7.9 | 95.4*
Cc1ccccc1-n1nnnc1-c1ccccc1 | 70.4* | 0.3 | 0.7 | -7.1 | 4.6 | 27.1
Cc1ccc(Br)cc1S(=O)(=O)N1CCN(c2ccccc2)CC1 | 64.0* | 0.4 | 0.8 | -17.6 | 15.4 | 18.2
COc1ccc(N2C(=O)C3CCCN3C2c2cccc(F)c2)cc1Cl (configuration not stated) | 8.1 | 0.9 | 0.9 | . | . | 7.6
CCCn1nnnc1NCc1ccc(N2CCCC2)cc1 | . | . | . | -5.1 | 7.7 | .
c1ccc(CCc2nc(-c3ccccn3)no2)cc1 | 54.8* | 0.5 | 0.9 | 5.9 | -6.8 | 5.9
Nc1nnc(CC(=O)N2CCCCC2)s1 | -2.3 | 1 | 1 | -9.0 | 9.4 | 0.1
CCC(Cc1ccccc1)NC(=O)CSc1ccsc1[N+](=O)[O-] (configuration not stated) | 72.2* | 0.3 | 0.7 | 51.1 | -51.7 | 26.6
COc1ccc2[nH]c3nc(SCc4nnc(-c5ccccc5)o4)nnc3c2c1 | 49.9 | 0.5 | 0.4 | -16.1 | 12.5 | 64.3*
CCn1c2ccccc2c2cc(NC(=O)c3ccco3)ccc21 | 45.3 | 0.5 | 1.4 | . | . | -40.2
COc1cc(OC)cc(C(=O)N2CCN(c3ccccc3F)CC2)c1 | 52.8* | 0.5 | 0.7 | 12.0 | -12.9 | 28.1
COc1ccccc1C1C(C#N)=C(N)Oc2cc(C)n(CCCn3ccnc3)c(=O)c21 (configuration not stated) | 90.0* | 0.1 | 0 | -1.9 | 3.6 | 100.0*
Nc1c(C(=O)Nc2ccc3c(c2)OCCO3)nnn1CCc1ccccc1 | 57.3* | 0.4 | 0.2 | . | . | 79.4*
COc1ccc(-c2noc(CSc3nnc(CCc4ccccc4)n3-c3ccccc3)n2)cc1OC | 99.3* | 0 | 0.2 | 6.8 | -5.4 | 79.7*
COc1ccc(S(=O)(=O)N(Cc2cc3cc(C)ccc3[nH]c2=O)CC2CCCO2)cc1 (configuration not stated) | 25.1 | 0.7 | 0.4 | 9.5 | -8.7 | 59.7*
Cc1ccnc(N2CCC(C(=O)Nc3ccc4c(c3)OCO4)CC2)n1 | 5.1 | 0.9 | 1 | . | . | 0.9
Cc1noc(C)c1COC(=O)c1cc(=O)[nH]c2ccccc12 | 60.4* | 0.4 | 0.2 | 3.8 | -4.3 | 79.9*
Cc1ccc(S(=O)(=O)c2ccc(C)cc2)cc1 | 28.7 | 0.7 | 1.5 | -19.0 | 14.9 | -54.4
SMILES | CYP2C19 inhib | CYP2C19 act | CYP2C9 activ | sEH inhibitor | sEH act | CYP2C9 inhib
CC(C(=O)N1CCCCC1)N1C(=O)c2ccccc2C1=O (configuration not stated) | -10.3 | 1.1 | 1.1 | 2.4 | -0.8 | -11.0
COC(=O)CCC(=O)N1CCc2cc(S(=O)(=O)N3CCN(c4ccccc4Cl)CC3)ccc21 | 32.5 | 0.7 | 0.4 | -18.9 | 20.4 | 59.0*
N[C@@H](Cc1ccccc1)c1nnc(SCc2ccccc2Cl)o1 | 78.9* | 0.2 | 0.6 | 2.5 | -4.1 | 36.3
O=C(Cn1ncn2c(cc3ccccc32)c1=O)NCc1ccco1 | 62.5* | 0.4 | 0.8 | -8.5 | 9.8 | 15.5
O=C(O)CCCC(=O)NCCc1ccncc1 | -1.0 | 1 | 1 | 0.4 | 0.9 | -0.4
O=C(NCCc1ccccc1)C1CCN(S(=O)(=O)c2ccc(-c3nn[nH]n3)cc2)CC1 | 4.6 | 1 | 0.2 | 4.2 | -6.5 | 83.1*
C=CCn1c(SCC(=O)N2CCc3ccccc3C2)nc2ccccc2c1=O | 74.0* | 0.3 | 0.1 | -8.7 | 7.5 | 94.7*
COc1ccccc1C(=O)NCCn1ccc2ccccc21 | 88.3* | 0.1 | 1.1 | -12.7 | 14.5 | -5.4
COc1ccc(CCNC(=O)CSc2nc3c(c(=O)n(C)c(=O)n3C)n2C)cc1OC | . | . | . | 4.0 | -3.5 | .
COc1cccc(NC(=O)CCNC(=O)Cn2ccc3ccccc3c2=O)c1 | 35.0 | 0.7 | 0.3 | -13.1 | 12.0 | 70.8*
COC(=O)C1=CN(C(C)C)C=C(C(=O)OC)C1c1cc2c(cc1Br)OCO2 | 59.8* | 0.4 | 0.7 | -11.1 | 11.0 | 25.9
Cc1cc(C)c(NC(=O)/C=C\C(=O)O)c([N+](=O)[O-])c1 | -2.8 | 1 | 1 | 7.8 | -6.7 | 4.2
CC(C)n1c(NCc2ccc(N(C)C)cc2)nc2ccccc21 | . | . | . | -2.7 | 6.0 | .
COc1ccc(Br)cc1C1NC(=O)c2c(sc3c2CCN(C)C3)N1 (configuration not stated) | 28.0 | 0.7 | 1.1 | . | . | -5.4
COc1cccc(-n2c(SCC(=O)Nc3cc(C)on3)nc3ccccc3c2=O)c1 | 15.9 | 0.8 | 0.8 | -4.5 | 2.9 | 24.5
COc1ccc(C(=O)OCCN2C(=O)c3ccccc3C2=O)cc1 | 92.8* | 0.1 | 0.3 | -5.4 | 5.8 | 71.9*
O=C(CS(=O)(=O)c1cn(Cc2ccccc2Cl)c2ccccc12)N1CCOCC1 | . | . | . | -12.1 | 12.5 | .
